Source: PubChem BioAssay (NCI)
Where “and” joins values, the source holds several entries; their conditions need not be identical. Identical values can stand only once. The panel holds about 83,000 compounds, 20% with a hit somewhere; the sample as a whole holds those more often.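 Treatment: one concentration, 48 hours, 96-well format. Scoring: percent growth, with anything below 10 considered active.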 Calls of active or inactive are those of the source.

What was measured:
Assay in all cases: NCI-60 one-dose screen, 48 h (100 = growth as untreated, 0 = no growth, -100 = all killed)
Settings in all cases: 10 µM unless noted
SK-MEL-2 melanoma = test system: SK-MEL-2 melanoma
SN12C renal = test system: SN12C renal
UO-31 renal = test system: UO-31 renal
TK-10 renal = test system: TK-10 renal
ACHN renal = test system: ACHN renal
CAKI-1 renal = test system: CAKI-1 renal
A498 renal = test system: A498 renal
CCRF-CEM leukemia = test system: CCRF-CEM leukemia
MOLT-4 leukemia = test system: MOLT-4 leukemia
SR leukemia = test system: SR leukemia
RPMI-8226 leukemia = test system: RPMI-8226 leukemia
OVCAR-8 ovarian = test system: OVCAR-8 ovarian
OVCAR-5 ovarian = test system: OVCAR-5 ovarian
OVCAR-4 ovarian = test system: OVCAR-4 ovarian
SK-OV-3 ovarian = test system: SK-OV-3 ovarian
IGROV1 ovarian = test system: IGROV1 ovarian
OVCAR-3 ovarian = test system: OVCAR-3 ovarian
HS 578T breast = test system: HS 578T breast
NCI/ADR-RES ovarian = test system: NCI/ADR-RES ovarian
EKVX NSCLC = test system: EKVX NSCLC

Measured: growth

CCOc1ccc(/C=C\C(=O)O)cc1
inactive: SK-MEL-2 melanoma 114% | SN12C renal 101% | UO-31 renal 98.7% | TK-10 renal 109% | ACHN renal 109% | CAKI-1 renal 113% | A498 renal 101% | CCRF-CEM leukemia 96% | MOLT-4 leukemia 92% | SR leukemia 81.6% | RPMI-8226 leukemia 113% | OVCAR-8 ovarian 98.7% | OVCAR-5 ovarian 117% | OVCAR-4 ovarian 108% | SK-OV-3 ovarian 139% | IGROV1 ovarian 101% | OVCAR-3 ovarian 117% | HS 578T breast 112%

CCCCNC(=O)c1ccccc1C
inactive: SK-MEL-2 melanoma 100% | SN12C renal 98.5% | UO-31 renal 94.4% | TK-10 renal 97.5% | ACHN renal 104% | CAKI-1 renal 96.5% | A498 renal 126% | CCRF-CEM leukemia 99.7% | MOLT-4 leukemia 98.5% | SR leukemia 85.3% | RPMI-8226 leukemia 99.7% | OVCAR-8 ovarian 107% | OVCAR-5 ovarian 94.4% | OVCAR-4 ovarian 104% | SK-OV-3 ovarian 97.3% | IGROV1 ovarian 96.2% | OVCAR-3 ovarian 105% | HS 578T breast 104% | NCI/ADR-RES ovarian 99.3%

O=C1c2cccnc2-c2ncccc21
inactive: SK-MEL-2 melanoma 122% [100 µM] | SN12C renal 108% [100 µM] | UO-31 renal 97.1% [100 µM] | TK-10 renal 97.1% [100 µM] | ACHN renal 112% [100 µM] | CAKI-1 renal 103% [100 µM] | A498 renal 103% [100 µM] | CCRF-CEM leukemia 106% [100 µM] | MOLT-4 leukemia 117% [100 µM] | SR leukemia 120% [100 µM] | RPMI-8226 leukemia 99.8% [100 µM] | OVCAR-8 ovarian 106% [100 µM] | OVCAR-5 ovarian 122% [100 µM] | OVCAR-4 ovarian 109% [100 µM] | SK-OV-3 ovarian 107% [100 µM] | IGROV1 ovarian 113% [100 µM] | OVCAR-3 ovarian 110% [100 µM] | HS 578T breast 89.5% [100 µM] | NCI/ADR-RES ovarian 102% [100 µM]

CNc1ccc(Cl)cc1S(=O)(=O)c1ccccc1[N+](=O)[O-]
inactive: SK-MEL-2 melanoma 103% and 85.6% | EKVX NSCLC 103% and 94.5% | SN12C renal 89.8% and 98.3% | UO-31 renal 91.8% and 92.6% | ACHN renal 107% and 97.9% | A498 renal 118% | CCRF-CEM leukemia 84.9% and 93.3% | MOLT-4 leukemia 85.6% and 103% | SR leukemia 86.3% and 88.2% | RPMI-8226 leukemia 87.3% | OVCAR-8 ovarian 105% | OVCAR-5 ovarian 90.2% and 105% | OVCAR-4 ovarian 87.6% and 60.6% | SK-OV-3 ovarian 120% and 110% | IGROV1 ovarian 78.8% and 104% | OVCAR-3 ovarian 105% and 104% | HS 578T breast 96.7% | NCI/ADR-RES ovarian 36.7% and 90.6%

N=c1sc2ccccc2n1CC(=O)O
active: OVCAR-8 ovarian 4.81%
inactive: SK-MEL-2 melanoma 95.4% | SN12C renal 94.1% | UO-31 renal 86.4% | TK-10 renal 96.9% | ACHN renal 105% | CAKI-1 renal 97.8% | A498 renal 102% | CCRF-CEM leukemia 85.8% | MOLT-4 leukemia 117% | SR leukemia 106% | RPMI-8226 leukemia 93.7% | OVCAR-5 ovarian 110% | OVCAR-4 ovarian 115% | SK-OV-3 ovarian 106% | IGROV1 ovarian 107% | OVCAR-3 ovarian 114% | HS 578T breast 92% | NCI/ADR-RES ovarian 108%

Nc1ccccc1SC(CC(=O)c1ccccc1)c1cccc([N+](=O)[O-])c1 (configuration not stated)
inactive: SK-MEL-2 melanoma 113% and 81.9% | SN12C renal 87.7% and 88.8% | UO-31 renal 71.6% and 61.5% | TK-10 renal 131% and 113% | ACHN renal 90.1% and 90.7% | CAKI-1 renal 70.9% and 95.2% | A498 renal 91.5% and 104% | CCRF-CEM leukemia 53.3% and 34.9% | MOLT-4 leukemia 87.6% and 55% | OVCAR-8 ovarian 87.9% and 92.8% | OVCAR-5 ovarian 105% and 119% | OVCAR-4 ovarian 89% and 74.5% | SK-OV-3 ovarian 104% and 109% | IGROV1 ovarian 127% and 96.5% | OVCAR-3 ovarian 104% and 66.5% | HS 578T breast 106% and 110% | NCI/ADR-RES ovarian 91.4% and 92.9%
70.2% (inactive) and 2.4% (active): SR leukemia

CC(C)(C)C1CCC(=NO)CC1 (configuration not stated)
inactive: SK-MEL-2 melanoma 94.5% | SN12C renal 103% | UO-31 renal 71.7% | TK-10 renal 108% | ACHN renal 105% | CAKI-1 renal 97.2% | A498 renal 97.4% | CCRF-CEM leukemia 99.8% | MOLT-4 leukemia 123% | SR leukemia 116% | RPMI-8226 leukemia 92.5% | OVCAR-8 ovarian 91.9% | OVCAR-5 ovarian 90.3% | OVCAR-4 ovarian 97.3% | SK-OV-3 ovarian 101% | IGROV1 ovarian 99.5% | OVCAR-3 ovarian 104% | HS 578T breast 102% | NCI/ADR-RES ovarian 103%

CCc1ccc(OC(=O)CCl)cc1
inactive: SK-MEL-2 melanoma 99.9% | EKVX NSCLC 98.6% | SN12C renal 106% | UO-31 renal 88.6% | ACHN renal 102% | CAKI-1 renal 101% | A498 renal 88.3% | CCRF-CEM leukemia 104% | MOLT-4 leukemia 102% | SR leukemia 101% | RPMI-8226 leukemia 111% | OVCAR-8 ovarian 101% | OVCAR-5 ovarian 107% | OVCAR-4 ovarian 95.6% | SK-OV-3 ovarian 112% | IGROV1 ovarian 108% | OVCAR-3 ovarian 104% | NCI/ADR-RES ovarian 103%

N#CC1c2ccccc2C=CN1C(=O)c1ccccc1 (configuration not stated)
97.6% (inactive) and -6.46% (active): CAKI-1 renal
inactive: SK-MEL-2 melanoma 109% | SN12C renal 99.8% and 94.3% | UO-31 renal 78.6% and 97.8% | ACHN renal 94.6% and 90% | A498 renal 98.9% and 148% | CCRF-CEM leukemia 88.2% and 130% | MOLT-4 leukemia 89.2% and 125% | SR leukemia 91.7% and 146% | RPMI-8226 leukemia 105% and 159% | OVCAR-8 ovarian 92.7% and 85% | OVCAR-5 ovarian 110% and 87.5% | OVCAR-4 ovarian 96.8% and 89.7% | SK-OV-3 ovarian 120% and 128% | IGROV1 ovarian 101% and 73.9% | OVCAR-3 ovarian 93.6% and 95.9% | HS 578T breast 94.2% and 150%

CCNCc1ccccc1
inactive: SK-MEL-2 melanoma 111% | EKVX NSCLC 111% | SN12C renal 104% | UO-31 renal 86.7% | CAKI-1 renal 101% | A498 renal 97.4% | CCRF-CEM leukemia 121% | MOLT-4 leukemia 103% | SR leukemia 97.5% | RPMI-8226 leukemia 119% | OVCAR-8 ovarian 100% | OVCAR-5 ovarian 98.5% | OVCAR-4 ovarian 114% | SK-OV-3 ovarian 97.5% | IGROV1 ovarian 106% | OVCAR-3 ovarian 102% | HS 578T breast 102% | NCI/ADR-RES ovarian 102%

CC1CC(O)CC(C)(C)C1.CC1CC(O)CC(C)(C)C1.CC1CC(O)CC(C)(C)C1.CC1CC(O)CC(C)(C)C1.[Ti] (configuration not stated)
inactive: SK-MEL-2 melanoma 93.9% | SN12C renal 82% | UO-31 renal 79% | TK-10 renal 104% | ACHN renal 111% | CAKI-1 renal 94.9% | A498 renal 106% | CCRF-CEM leukemia 112% | MOLT-4 leukemia 98.8% | SR leukemia 81.1% | RPMI-8226 leukemia 96.5% | OVCAR-8 ovarian 106% | OVCAR-5 ovarian 114% | OVCAR-4 ovarian 127% | SK-OV-3 ovarian 91.4% | IGROV1 ovarian 101% | OVCAR-3 ovarian 122% | HS 578T breast 99.9% | NCI/ADR-RES ovarian 99.1%

O=C(O)c1cccc(Br)c1
inactive: SK-MEL-2 melanoma 105% | EKVX NSCLC 105% and 101% | SN12C renal 104% | UO-31 renal 68.5% and 88.8% | ACHN renal 107% and 108% | CAKI-1 renal 102% and 99% | A498 renal 99.8% and 83% | CCRF-CEM leukemia 99.7% and 101% | MOLT-4 leukemia 85.9% and 96.2% | SR leukemia 90.2% and 100% | OVCAR-8 ovarian 108% and 100% | OVCAR-5 ovarian 100% and 98.7% | OVCAR-4 ovarian 99.5% and 105% | SK-OV-3 ovarian 104% and 106% | IGROV1 ovarian 105% and 104% | OVCAR-3 ovarian 100% and 105% | HS 578T breast 124% and 101% | NCI/ADR-RES ovarian 98.1% and 106%

CC1=CC(=O)c2cccc(NC3=NCCO3)c21
inactive: SK-MEL-2 melanoma 93.8% | EKVX NSCLC 98.9% | SN12C renal 95.1% | UO-31 renal 86.5% | ACHN renal 98.7% | A498 renal 110% | CCRF-CEM leukemia 108% | MOLT-4 leukemia 111% | SR leukemia 91.6% | OVCAR-8 ovarian 102% | OVCAR-5 ovarian 95.2% | OVCAR-4 ovarian 95.1% | SK-OV-3 ovarian 103% | IGROV1 ovarian 104% | OVCAR-3 ovarian 106% | HS 578T breast 103% | NCI/ADR-RES ovarian 97.5%
